From PubChem BioAssay (EPA / NIEHS)
“And” between values parts separate entries of the source, which are not always exact repeats. Identical values can stand only once. Inconclusive results are not listed. More than one record can exist for a structure, and the calls need not agree. The source made the active and inactive calls. Rule for the calls, unless noted: active = hit-call score of the fitted dose curve at least 0.9, where 1 is the maximum; inconclusive = response in the unintended direction; inactive = score below 0.9.

What was measured:
[1] = read-out: Thyroid Hormone Responsive (THRSP), THRSP (gene 7069); test: LTEA_HepaRG_THRSP: Life Technologies and Expression Analysis (LTEA) Assay for Thyroid Hormone Responsive (THRSP) using HepaRG (AID 2283536; active = hit-call score of the fitted dose curve at least 0.9, where 1 is the maximum; inactive = score below 0.9); conditions: mRNA level, 48 h; actives raise or lower the signal
Method in brief: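 mRNA induction or loss relative to 0.5% DMSO vehicle was fitted bidirectionally across an eight-point curve whose highest exposure was 100 uM. Human HepaRG liver cells received chemicals in duplicate over 48 h before RNA extraction.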

[2] = read-out: Cellular tumor antigen p53 (Homo sapiens) (UniProt P04637); test: LTEA_HepaRG_TP53: Life Technologies and Expression Analysis (LTEA) Assay for Tumor Protein P53 (TP53) using HepaRG (AID 2283537; active = hit-call score of the fitted dose curve at least 0.9, where 1 is the maximum; inactive = score below 0.9); conditions: mRNA level, 48 h; actives raise or lower the signal
Method in brief: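 Differentiated HepaRG cells in serum-free induction medium exposed 48 h in duplicate to 8 half-log concentrations, top 100 uM, 0.5% DMSO. TP53 mRNA by TaqMan qRT-PCR (Fluidigm), normalized to ACTB, GAPDH, POLR2A; fitted bidirectionally versus DMSO.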

[3] = read-out: UDP glucuronosyltransferase (UGT1A1), UGT1A1 (gene 54658); test: LTEA_HepaRG_UGT1A1: Life Technologies and Expression Analysis (LTEA) Assay for UDP glucuronosyltransferase (UGT1A1) using HepaRG (AID 2283538; active = hit-call score of the fitted dose curve at least 0.9, where 1 is the maximum; inactive = score below 0.9); conditions: mRNA level, 48 h; actives raise or lower the signal
Method in brief: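 HepaRG cells, 0.5% DMSO vehicle, 48 h exposure in serum-free induction medium to 8-point half-log series topping at 100 uM, in duplicate. UGT1A1 mRNA by Fluidigm qRT-PCR, normalized to ACTB/GAPDH/POLR2A; bidirectional fit versus DMSO.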

[4] = read-out: UDP glucuronosyltransferase (UGT1A6), UGT1A6 (gene 54578); test: LTEA_HepaRG_UGT1A6: Life Technologies and Expression Analysis (LTEA) Assay for UDP glucuronosyltransferase (UGT1A6) using HepaRG (AID 2283539; active = hit-call score of the fitted dose curve at least 0.9, where 1 is the maximum; inactive = score below 0.9); conditions: mRNA level, 48 h; actives raise or lower the signal
Method in brief: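 Expression was quantified by TaqMan qRT-PCR on Fluidigm arrays with ACTB/GAPDH/POLR2A normalization and bidirectional fitting against 0.5% DMSO. HepaRG cells (~100,000/well) were treated in duplicate for 48 h at eight half-log concentrations up to 100 uM in serum-free induction medium.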

[5] = read-out: X-box binding protein 1 (XBP1), XBP1 (gene 7494); test: LTEA_HepaRG_XBP1: Life Technologies and Expression Analysis (LTEA) Assay for X-box binding protein 1 (XBP1) using HepaRG (AID 2283540; active = hit-call score of the fitted dose curve at least 0.9, where 1 is the maximum; inactive = score below 0.9); conditions: mRNA level, 48 h; actives raise or lower the signal
Method in brief: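 XBP1 transcript by qRT-PCR (housekeeping-normalized: ACTB, GAPDH, POLR2A) after 48 h chemical treatment of HepaRG cells, 8-point half-log series topping at 100 uM, vehicle 0.5% DMSO. Gain and loss of signal fitted relative to DMSO.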

[6] = LTEA_HepaRG_LDH_cytotoxicity: Cytotoxicity Assessment in the Life Technologies and Expression Analysis (LTEA) Assay (AID 2283563);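 for AC50: LDH activity released into spent culture medium as a marker of cell death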
Method in brief: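 LDH release into culture medium read after 48 h chemical treatment of HepaRG cells. Duplicate wells, eight-point half-log series topping at 100 uM, 0.5% DMSO vehicle and baseline.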

[7] = TOX21_p53_BLA_p2_viability: Viability Assessment in the Tox21 HCT-116 p53 Agonism Beta-lactamase Assay, Phase 2 (AID 2283591);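 note: compound exposure lasted 16 h at 37 °C; actives lower the ATP signal meaning cytotoxicity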
Method in brief: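 Cytotoxicity readout: CellTiter-Glo ATP luminescence, 30 min at room temperature, after the beta-lactamase read. Cells were HCT116 exposed 16 h at 37C to compounds pin-transferred at 217-fold dilution from DMSO stocks.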

[8] = molecular target: Cellular tumor antigen p53 (Homo sapiens) (UniProt P04637); test: TOX21_p53_BLA_p2_ratio: Tox21 HCT-116 p53 Agonism Beta-lactamase Assay, Ratio, Phase 2 (AID 2283592)
Method in brief: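 Gain-of-signal p53 agonism was scored from the beta-lactamase FRET ratio (460/530 nm, 405 nm excitation) in HCT116 cells treated 16 h at 37C, 5% CO2, with DMSO serving as negative control and baseline.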

[9] = molecular target: Cellular tumor antigen p53 (Homo sapiens) (UniProt P04637); test: TOX21_p53_BLA_p3_ratio: Tox21 HCT-116 p53 Agonism Beta-lactamase Assay, Ratio, Phase 3 (AID 2283596)
Method in brief: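 HCT116 p53-bla cells (4000/well) given compound in DMSO (217-fold dilution) after 5 h, incubated 16 h at 37C. CCF4-AM substrate 2 h at room temperature; 460/530 nm emission ratio, gain fitted against DMSO.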

[10] = TOX21_p53_BLA_p4_viability: Viability Assessment in the Tox21 HCT-116 p53 Agonism Beta-lactamase Assay, Phase 4 (AID 2283597);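 note: hits lower the luminescence signal meaning cytotoxicity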
Method in brief: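 Following a 16 h exposure at 37C, the treated HCT116 wells were first read for the FRET ratio. They were then lysed with CellTiter-Glo, and ATP luminescence was recorded after 30 min at room temperature.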

[11] = molecular target: Cellular tumor antigen p53 (Homo sapiens) (UniProt P04637); test: TOX21_p53_BLA_p5_ratio: Tox21 HCT-116 p53 Agonism Beta-lactamase Assay, Ratio, Phase 5 (AID 2283599)
Method in brief: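 Beta-lactamase reporter ratio (blue 460 nm over green 530 nm, 405 nm excitation) after 2 h CCF4-AM loading, in HCT-116 cells exposed 16 h at 37 C to compounds pinned at 217-fold dilution. Increases relative to DMSO baseline scored.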

[12] = TOX21_p53_BLA_p5_viability: Viability Assessment in the Tox21 HCT-116 p53 Agonism Beta-lactamase Assay, Phase 5 (AID 2283600)
Method in brief: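 After the 460/530 nm beta-lactamase measurement, the wells received an ATP-detection luciferase reagent; signal was read 30 min later at RT. Compound treatment lasted 16 h on cells pre-incubated 5 h post-seeding.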

[13] = molecular target: Cellular tumor antigen p53 (Homo sapiens) (UniProt P04637); test: TOX21_p53_BLA_p4_ratio: Tox21 HCT-116 p53 Agonism Beta-lactamase Assay, Ratio, Phase 4 (AID 2283601)
Method in brief: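 Signal is the blue/green (460nm/530nm) ratio of cleaved versus uncleaved CCF4-AM substrate, read after 2 h substrate loading. Cells were HCT116 carrying the p53-responsive beta-lactamase reporter, dosed 16 h at 37C, 5% CO2; CellTiter-Glo measured in parallel.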

[14] = Tanguay_ZF_120hpf_MORT_legacy: (Legacy) Oregon State University Tanguay Lab 120 Hour Post-fertilization zebrafish Assay for Mortality (AID 2283633);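 for AC50: fitted as increase in binary mortality versus DMSO negative control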
Method in brief: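 Static waterborne exposure from 6 to 120 hpf at 28C of single dechorionated wild-type (5D) embryos per well, 0.64% DMSO final. Death recorded present/absent by brightfield at 24 and 120 hpf.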

[15] = Tanguay_ZF_120hpf_YSE_legacy: (Legacy) Oregon State University Tanguay Lab 120 Hour Post-fertilization zebrafish Assay for Yolk Sac Edema (AID 2283634)
Method in brief: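 Presence or absence of yolk sac edema was recorded at 120 hpf in surviving larvae. These were wild-type Tropical 5D embryos, chorion removed at 4 hpf, held in static exposure at 28C from 6 hpf with 0.64% DMSO vehicle.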

[16] = Tanguay_ZF_120hpf_AXIS_legacy: (Legacy) Oregon State University Tanguay Lab 120 Hour Post-fertilization zebrafish Assay for Body Axis Malformation (AID 2283635)
Method in brief: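 Binary scoring of axis defects at 120 hpf under brightfield, fitted positive versus DMSO. Tropical 5D embryos, chorion removed by pronase at 4 hpf, were singly exposed in sealed, dark plates at 28C from 6 hpf; DMSO 0.64% final.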

[17] = Tanguay_ZF_120hpf_EYE_legacy: (Legacy) Oregon State University Tanguay Lab 120 Hour Post-fertilization zebrafish Assay for Eye Malformation (AID 2283636)
Method in brief: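 Read-out is binary presence or absence of eye malformation, scored by brightfield microscopy at 120 hpf. Single larvae were exposed from 6 hpf in embryo medium containing 0.64% DMSO, with DMSO as baseline.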

[18] = Tanguay_ZF_120hpf_SNOU_legacy: (Legacy) Oregon State University Tanguay Lab 120 Hour Post-fertilization zebrafish Assay for Snout Malformation (AID 2283637)
Method in brief: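 Snout malformation read as a yes/no call on brightfield images of 120 hpf larvae (Tropical 5D strain). Static exposure began at 6 hpf on dechorionated embryos in 0.64% DMSO, with gain of signal analysed versus DMSO controls.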

[19] = TOX21_p53_BLA_p3_viability: Viability Assessment in the Tox21 HCT-116 p53 Agonism Beta-lactamase Assay, Phase 3 (AID 2283593);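 note: cells exposed to compound for 16 h before reading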
Method in brief: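 Cellular ATP was quantified by CellTiter-Glo luminescence, read after 30 min at room temperature. Beforehand, HCT116 cells (4000/well) received compound 5 h post-seeding, 217-fold diluted from DMSO, then incubated 16 h at 37C.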

[20] = ATG_XTT_Cytotoxicity: Cytotoxicity Assessment in the Attagene TRANS-FACTORIAL HepG2 Assay (AID 2283584)
Method in brief: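 Viability endpoint from XTT after 24 h chemical exposure of reporter-transfected human HepG2 liver cells; signal loss fitted relative to DMSO negative control.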

Measured: AC50

Chain of Cellular tumor antigen p53 (Homo sapiens) (P04637 whole entry, looked up): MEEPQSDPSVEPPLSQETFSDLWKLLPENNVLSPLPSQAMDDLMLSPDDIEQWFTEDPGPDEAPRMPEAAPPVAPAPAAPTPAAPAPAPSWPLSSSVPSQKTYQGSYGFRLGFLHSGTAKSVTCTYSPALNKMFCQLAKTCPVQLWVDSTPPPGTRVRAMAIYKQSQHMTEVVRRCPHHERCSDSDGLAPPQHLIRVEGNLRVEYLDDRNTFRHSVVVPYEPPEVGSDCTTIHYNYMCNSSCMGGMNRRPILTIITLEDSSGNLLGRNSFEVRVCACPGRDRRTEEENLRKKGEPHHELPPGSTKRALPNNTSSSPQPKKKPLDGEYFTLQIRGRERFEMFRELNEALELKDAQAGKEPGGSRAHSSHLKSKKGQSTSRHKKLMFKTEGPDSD

Cc1cc(N=Nc2ccccc2C)ccc1N
inactive: [7] | [8] | [9] | [10] | [12] | [13] | [14] | [15] | [16] | [17] | [18]
active: [1] 1.41 µM | [2] 1.97 µM | [3] 85.9 µM | [4] 12.2 µM | [5] 4 µM | [6] 5.21 µM | [7] 81 µM | [8] 73.1 µM | [10] 46.1 µM | [11] 73.3 µM and 76.2 µM | [13] 74.4 µM

CCC(C)c1ccc(O)cc1 (stereo not drawn)
inactive: [1] | [2] | [3] | [4] | [5] | [6] | [7] | [8] | [19] | [9] | [10] | [11] | [12] | [13] | [14] | [15] | [16] | [17] | [18]

CC(C)(OOC(C)(C)c1ccccc1)c1ccccc1
inactive: [1] | [2] | [4] | [5] | [6] | [20] | [8] | [19] | [10] | [11] | [12] | [13] | [14] | [15] | [16] | [17] | [18]
active: [3] 24.4 µM

C=CCc1ccc2c(c1)OCO2
inactive: [1] | [2] | [3] | [4] | [5] | [6] | [7] | [8] | [9] | [10] | [11] | [12] | [13] | [14] | [15] | [16] | [17] | [18]

Cc1ccc([N+](=O)[O-])cc1
inactive: [1] | [2] | [4] | [5] | [6] | [7] | [8] | [9] | [10] | [11] | [12] | [13] | [14] | [15] | [17] | [18]
active: [3] 8.26 µM

ClC1=C(Cl)[C@]2(Cl)[C@H]3[C@H]([C@@H]4C=C[C@H]3C4)[C@@]1(Cl)C2(Cl)Cl
inactive: [2] | [4] | [5] | [6] | [7] | [8] | [9] | [11] | [12] | [13] | [14] | [15] | [16] | [18]
active: [1] 30.8 µM | [3] 6.68 µM

Nc1ccc(Cl)cc1N
active: [1] 19.3 µM | [2] 12.4 µM | [3] 37.8 µM | [4] 54.9 µM | [5] 21 µM | [6] 35.2 µM | [11] 74.7 µM | [14] 25.3 µM
inactive: [7] | [8] | [9] | [10] | [11] | [12] | [13] | [15] | [16] | [17] | [18]

c1ccc2c(c1)oc1ccccc12
inactive: [1] | [2] | [3] | [4] | [5] | [6] | [7] | [8] | [9] | [10] | [11] | [12] | [13] | [14] | [15] | [16] | [17] | [18]

O=C(O)C1C2CCC(O2)C1C(=O)O (stereo not drawn)
active: [1] 34.7 µM | [3] 50 µM | [6] 75.1 µM
inactive: [2] | [4] | [5] | [7] | [8] | [9] | [10] | [11] | [13] | [14] | [15] | [16] | [17] | [18]

CC(C)(C)C(O)(CCc1ccc(Cl)cc1)Cn1cncn1 (stereo not drawn)
active: [1] 12.7 µM | [2] 71.9 µM | [3] 1.32 µM | [6] 72 µM
inactive: [4] | [5] | [7] | [8] | [9] | [10] | [11] | [12] | [13] | [14] | [15] | [16] | [17] | [18]

CCN(CC)CCO
inactive: [1] | [2] | [3] | [4] | [5] | [6] | [7] | [8] | [9] | [10] | [11] | [12] | [13] | [14] | [15] | [16] | [17]

Cc1ccc(N)c(N)c1
inactive: [1] | [2] | [4] | [5] | [6] | [7] | [8] | [9] | [10] | [11] | [12] | [13] | [14] | [15] | [16] | [17] | [18]
active: [3] 50 µM

c1ccc(N=Nc2ccccc2)cc1
inactive: [1] | [2] | [3] | [4] | [5] | [6] | [7] | [8] | [9] | [11] | [13] | [14] | [15] | [16] | [17] | [18]
